Compound activity: PubChem BioAssay, several laboratories
This is a sample that favours compounds with a hit; in the whole collection about 3% have one here.
TRPM1 prom inh: reduces MITF-dependent TRPM1 promoter luciferase signal; inhibition, % at 12.5 µM; 330,000 compounds, 0.83% hits; SK-MEL-5 TRPM1 promoter luciferase, 24 h;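 active = mean inhibition across replicates of 60% or more, whatever share of single replicates reaches that level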
PAX8 inh HTS: lowers PAX8-driven luciferase in RMG-I cells. 360,000 compounds, 1.2% hits. inhibition, % at 12.6 µM. AID 652154. RMG-I TPO-luciferase reporter, SteadyGlo, 24 h;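 active = mean replicate inhibition at least 60% with every replicate also reaching 60%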;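 note: luciferase light reporting Pax8 driven TPO promoter activity; plate controls were median of neutral control wells for no effect and mitoxantrone controls for full effect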
ABHD5 PLIN5 PPI: blocks binding of human ABHD5 to perilipin-5; Q00G26+Q8WTS1; Split G. princeps luciferase complementation, luminescence, 4 h; inhibition, % at 4 µM; 360,000 compounds, 0.78% hits; AID 602281;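 active = inhibition above the mean inhibition across every tested compound plus 3 SD, cut at about 22% in these data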;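 note: 0% = DMSO only wells and the 100% control is not disclosed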
Target sequence (Q00G26 whole entry, looked up): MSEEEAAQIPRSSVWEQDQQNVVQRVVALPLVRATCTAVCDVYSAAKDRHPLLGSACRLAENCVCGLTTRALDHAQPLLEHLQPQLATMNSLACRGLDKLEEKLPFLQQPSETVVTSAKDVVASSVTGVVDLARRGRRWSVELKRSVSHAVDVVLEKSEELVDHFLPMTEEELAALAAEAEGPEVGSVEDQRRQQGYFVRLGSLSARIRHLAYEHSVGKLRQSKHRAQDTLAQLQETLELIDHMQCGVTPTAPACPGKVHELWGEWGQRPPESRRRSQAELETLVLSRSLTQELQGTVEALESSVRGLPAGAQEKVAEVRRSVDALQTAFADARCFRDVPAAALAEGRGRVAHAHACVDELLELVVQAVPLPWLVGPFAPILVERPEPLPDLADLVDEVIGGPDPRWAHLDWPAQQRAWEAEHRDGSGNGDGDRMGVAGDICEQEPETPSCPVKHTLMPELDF
Target sequence (Q8WTS1 whole entry, looked up): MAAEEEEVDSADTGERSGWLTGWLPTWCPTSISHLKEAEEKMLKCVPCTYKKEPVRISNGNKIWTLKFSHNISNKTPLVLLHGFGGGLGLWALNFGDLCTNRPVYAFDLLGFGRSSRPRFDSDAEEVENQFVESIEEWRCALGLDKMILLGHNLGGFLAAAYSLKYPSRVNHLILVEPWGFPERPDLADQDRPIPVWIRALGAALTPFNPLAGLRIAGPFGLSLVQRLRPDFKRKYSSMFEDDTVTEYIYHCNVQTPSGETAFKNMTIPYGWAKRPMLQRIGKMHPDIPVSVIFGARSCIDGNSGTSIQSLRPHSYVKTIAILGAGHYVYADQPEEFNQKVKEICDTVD
Peg3 promoter: Peg3 promoter activity inhibition; AID 588405; inhibition, % at 20 µM; 360,000 compounds, 1.7% hits; HeLa PEG-Prom luciferase reporter, luminescence, overnight;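 active = inhibition of at least 50% at 20 µM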
EWS-Fli block: inhibitors of EWS/Fli oncoprotein transcriptional activity | A673 NR0B1-luciferase reporter, viability-normalised | inhibition, % at 12.6 µM | 350,000 compounds, 0.67% hits | AID 651661;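 active = mean inhibition of at least 50% after viability correction, with every replicate also passing that limit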;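 note: firefly luciferase signal divided by Alamar Blue viability fluorescence both relative to DMSO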
Shn3 inh set2: reduces Shn3 3'UTR luciferase signal in osteoblasts | Clone20 osteoblast Shn3 3'UTR firefly luciferase, 24 h | inhibition, % at 12.5 µM | 360,000 compounds, 0.52% hits;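 active = mean inhibition of at least 75% with every replicate also reaching 75%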;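 note: 0% = median of neutral control wells and 100% = pilot-screen positive control compound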
* = called active by the depositor.

For COc1ccc(/C=C2\SC(=S)N(CCC(=O)Nc3ccc(O)cc3)C2=O)cc1 the results were TRPM1 prom inh -8.6, PAX8 inh HTS -1.6, ABHD5 PLIN5 PPI -1.3, Peg3 promoter 1.7, EWS-Fli block -56.6 and Shn3 inh set2 -26.0.
Screening C/C=C/c1ccc([C@H]2[C@@H](CO)N3CCCCN(S(=O)(=O)c4cccc(C)c4)C[C@@H]23)cc1 returned PAX8 inh HTS 13.5 and EWS-Fli block 14.4.
For Cc1cccc(S(=O)(=O)N2C[C@H](O)COC[C@H]3O[C@@H](CC(=O)N4CCN(C)CC4)CC[C@@H]32)c1 the results were PAX8 inh HTS -15.7 and EWS-Fli block 0.1.
COc1c(O[C@@H]2O[C@H](CO)[C@@H](O)[C@H](O)[C@H]2O)cc2c(c1OC)-c1ccc(SC)c(=O)cc1C(NC(C)=O)CC2 (stereo partly drawn) was read as TRPM1 prom inh -5.8, PAX8 inh HTS -2.9, ABHD5 PLIN5 PPI 3.5, Peg3 promoter 2.2, EWS-Fli block 5.7 and Shn3 inh set2 -1.6.
COCC(=O)Nc1ccc2c(c1)OC[C@@H](C)N(C(=O)c1ccccc1)C[C@H](C)[C@@H](OC)CN(C)C2=O was read as EWS-Fli block 1.5.
`O=C(Nc1ccc(OC(F)(F)F)cc1)c1[nH]ncc1[N+](=O)[O-]` gave TRPM1 prom inh 70.1*, PAX8 inh HTS -33.6, ABHD5 PLIN5 PPI -3.1, Peg3 promoter -66.1, EWS-Fli block -39.2 and Shn3 inh set2 5.7.
For CCCC(=O)Nc1ccc2c(c1)C(=O)N(C)C[C@H](OC)[C@H](C)CN(Cc1ccc(-c3ccccn3)cc1)[C@H](C)CO2 the results were PAX8 inh HTS -40.4 and EWS-Fli block 2.0.
`CN(C)S(=O)(=O)c1cccc(N=c2scc(-c3ccc4c(c3)NC(=O)CO4)n2CC2CCCO2)c1` (stereo not drawn) gave TRPM1 prom inh 1.3, ABHD5 PLIN5 PPI 4.4, Peg3 promoter 34.9 and Shn3 inh set2 86.3*.
O=C(Nc1cccc(F)c1)N[C@H]1CC[C@H](CCn2cc(Cc3ccccc3)nn2)O[C@H]1CO was read as PAX8 inh HTS 7.6 and EWS-Fli block -32.8.
COc1cc(OC)c2c(-c3ccccc3)cc(=O)oc2c1C(CCN1CCCC(C)C1)c1ccc2c(c1)OCO2 (stereo not drawn) was read as TRPM1 prom inh 6.2, PAX8 inh HTS 9.9, ABHD5 PLIN5 PPI 7.9, Peg3 promoter 35.3, EWS-Fli block 18.5 and Shn3 inh set2 -13.4.
`O=C(c1ccncc1)N1CC(=O)N2[C@H](C1)[C@@H](c1ccc(-c3ccccc3)cc1)[C@@H]2CO` gave PAX8 inh HTS -12.4 and EWS-Fli block 54.4*.
For O=[N+]([O-])c1ccc(N=Nc2ccc(O)cc2O)cc1 the results were TRPM1 prom inh -13.2, PAX8 inh HTS 80.9*, ABHD5 PLIN5 PPI -0.8, Peg3 promoter -12.2 and Shn3 inh set2 4.7.
Screening COCC(=O)N1CC2(C1)CN(C(=O)Cc1ccccc1)[C@H](CO)c1c2c2ccc(OC)cc2n1C returned EWS-Fli block 3.0.
COc1ccc(S(=O)(=O)N(C)C[C@H]2OCCCC[C@H](C)Oc3ccc(NC(=O)Cc4ccccc4)cc3C(=O)N([C@H](C)CO)C[C@@H]2C)cc1 was read as PAX8 inh HTS -11.7 and EWS-Fli block 4.8.
Screening O=C(NCc1ccccc1)c1ccc2nc(-c3ccco3)c(-c3ccco3)nc2c1 returned TRPM1 prom inh 8.7, PAX8 inh HTS 1.3, ABHD5 PLIN5 PPI 24.3*, Peg3 promoter 11.8 and Shn3 inh set2 18.7.
For C[C@H](CO)N1C[C@H](C)[C@H](CN(C)CC2CCCCC2)Oc2ccc(NS(=O)(=O)c3ccc(Cl)cc3)cc2CC1=O the results were PAX8 inh HTS 106.3* and EWS-Fli block -14.2.
C[C@H](CO)N1C[C@H](C)[C@@H](CN(C)Cc2ccc3c(c2)OCO3)Oc2ccc(NS(C)(=O)=O)cc2CC1=O was read as PAX8 inh HTS -0.3 and EWS-Fli block 8.4.
For c1ccc2c(NCCc3c[nH]c4ccccc34)c3ccccc3nc2c1 the results were TRPM1 prom inh 87.9*, PAX8 inh HTS -15.1, ABHD5 PLIN5 PPI 11.3, Peg3 promoter 99.1*, EWS-Fli block 43.5 and Shn3 inh set2 73.5.
For Cc1cc(C(=O)N/N=C/c2ccc([N+](=O)[O-])cc2)c2ccccc2n1 the results were TRPM1 prom inh 30.2, PAX8 inh HTS 21.2, ABHD5 PLIN5 PPI -4.7, Peg3 promoter 26.0, EWS-Fli block 51.4* and Shn3 inh set2 21.2.
Cc1ccc(C(=O)c2cc([N+](=O)[O-])ccc2N2CCCCC2)c(C)c1 was read as TRPM1 prom inh 31.1, PAX8 inh HTS 89.2*, ABHD5 PLIN5 PPI -3.6, Peg3 promoter 16.9, EWS-Fli block 48.4 and Shn3 inh set2 33.7.
